Values joined by “and” are separate entries in the source; they are usually repeats but may differ in a detail not shown here. Equal values may be shown once. Where a name gives a salt, the structure may show the parent alone.
Legend:
Test in all cases: cell viability relative to vehicle control; higher = less cytotoxic
Settings in all cases: 10 µM
[1] = tested on: K562
Outline: (§1)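 Mutant clones made by CRISPR editing and their isogenic wild-type counterparts, from four leukaemia lines, were exposed to a single 10 µM dose of each library compound for 48 h. The supernatant was then removed and CellTiter-Glo luminescence was read. Viability was reported as percent of the on-plate vehicle control.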

[2] = tested on: MARIMO
Outline: as §1

[3] = tested on: MOLM14
Outline: as §1

[4] = tested on: OCI-AML2
Outline: as §1

Structure (SMILES)	cell viability ([1]; SRSF2 genotype: SRSF2 P95H/wt)	cell viability ([1]; SRSF2 genotype: SRSF2 wt/wt)	cell viability ([2]; SRSF2 genotype: SRSF2 P95H/wt)	cell viability ([2]; SRSF2 genotype: SRSF2 wt/wt)	cell viability ([3]; SRSF2 genotype: SRSF2 P95H/wt)	cell viability ([3]; SRSF2 genotype: SRSF2 wt/wt)	cell viability ([4]; SRSF2 genotype: P95H/wt)	cell viability ([4]; SRSF2 genotype: wt/wt)
C[C@H](Cn1cnc2c(N)ncnc21)OCP(=O)(O)O [Tenofovir (Viread)]	101%	98.5%	97.2%	101%	105%	98.3%	106%	109%
CO[C@@H]1[C@H](OC(=O)/C=C/C=C/C=C/C=C/C(=O)O)CC[C@]2(CO2)[C@H]1[C@@]1(C)O[C@@H]1CC=C(C)C [Fumagillin]	77.1% and 77.5%	72.3%	51.5%	69.4%	50.9%	50.5%	72.4%	63%
Cc1ncc(-c2ccnc(Nc3ccc(S(C)(=O)=O)cc3)n2)n1C(C)C	45.1% and 45.5%	32.4%	10.9%	5.22%	1.23%	0.38%	0.94%	15.2%
COc1ccc(COc2ccc(Cc3cnc(N)nc3N)cc2OC)cc1	83.8% and 84%	80%	84%	92.8%	86.6%	88.3%	66%	70.3%
COc1ccc(-c2ccc3ncc4c(c3c2)n(-c2ccc(N3CCNCC3)c(C(F)(F)F)c2)c(=O)n4C)cn1	0.26% and 0.21%	0.16%	0.25%	0.28%	0.18%	0.18%	0.11%	0.16%
CC/C(=C(\c1ccc(O)cc1)c1ccc(OCCNC)cc1)c1ccccc1 [Endoxifen HCl]	21% and 29.8%	24.5%	66%	59.9%	23.2%	29.7%	17%	38.1%
CNC(=O)c1ccc2cc([C@@]3(O)CCn4cncc43)ccc2c1 [TAK-700 (Orteronel)]	107% and 98.8%	97.3%	93.2%	105%	101%	100%	95.6%	104%
CC(C)(CCCCCC(O)CCCCCC(C)(C)C(=O)O)C(=O)O	103% and 96.8%	102%	106%	106%	104%	104%	97.5%	108%
CC(C)(C)OC(=O)N[C@@H]1CCCC[C@H]1N [(1R,2R)-trans-N-Boc-1,2-cyclohexanediamine]	104% and 108%	98.6%	101%	104%	101%	105%	114%	104%
C[C@@H]1CC[C@]2(C(=O)O[C@@H]3O[C@H](CO)[C@@H](O)[C@H](O)[C@H]3O)CC[C@]3(C)C(=CC[C@@H]4[C@@]5(C)CC[C@H](O)[C@@](C)(CO)[C@@H]5CC[C@]43C)[C@@H]2[C@]1(C)O [Pedunculoside]	109% and 108%	113%	108%	97.5%	107%	108%	106%	104%
CC/C=C(\C(=O)N[C@@H]1C(=O)N2C(C(=O)OCOC(=O)C(C)(C)C)=C(COC(N)=O)CS[C@H]12)c1csc(N)n1 [Cefcapene Pivoxil Hydrochloride]	101% and 102%	109%	93.2%	103%	97.3%	105%	114%	106%
CCC(CC)CC1(C(=O)Nc2ccccc2SC(=O)C(C)C)CCCCC1	94.6% and 96.2%	103%	96%	97.5%	90.1%	95.5%	83.2%	85.5%
COc1cc(-c2cc(-c3cccc(O)c3)cnc2N)cc(OC)c1OC	13.5% and 28.9%	15.6%	78.2%	72.5%	81.9%	83%	83.5%	83.1%
COC(=O)C1=CO[C@@H](O[C@@H]2O[C@H](CO)[C@@H](O)[C@H](O)[C@H]2O)[C@@H]2C(CO)=CC[C@H]12 [Geniposide]	98.8% and 85.3%	87.9%	84.1%	100%	94.9%	92.3%	99.6%	89.8%
COc1ccc(C(=O)CC2(O)C(=O)Nc3c(Cl)ccc(Cl)c32)cc1 (stereo unspecified)	16.2% and 28.8%	27.4%	7.08%	8.57%	6.9%	2.04%	4.82%	10.3%
CC(C)(C)c1cc(C(C)(C)C)c(NC(=O)c2c[nH]c3ccccc3c2=O)cc1O [Ivacaftor (VX-770)]	79.4% and 75.5%	76.1%	101%	111%	85.7%	87.5%	91.7%	86%
CNC(=O)c1cc(Oc2ccc(NC(=O)Nc3ccc(Cl)c(C(F)(F)F)c3)cc2)ccn1 [Sorafenib Tosylate]	7.11% and 11.7%	11.8%	35.8%	29.3%	9.9%	11.5%	9.8%	11.3%
O=C(NCCCNc1nc(Nc2cccc(CN3CCOCC3)c2)ncc1C1CC1)C1CCC1	74.5% and 95.7%	84.8%	69.5%	74.1%	8.31%	6.65%	17.8%	21.4%
CN1CCC(COc2cnc(-c3cccc(Cn4nc(-c5cccc(C#N)c5)ccc4=O)c3)nc2)CC1	30.9% and 26.1%	30.5%	61.7%	63.6%	55.6%	47.5%	49.2%	52.8%
CCCCCCCCCC[C@H](C(=O)O)[C@]1(C(=O)O)CCC(=O)O1 [Spiculisporic Acid]	107% and 103%	103%	104%	107%	98.8%	110%	95.5%	103%
CC(C)[C@H](NC(=O)OCc1ccccc1)C(=O)N[C@@H](C)C(=O)N[C@@H](CC(=O)O)C(=O)CF	109% and 102%	106%	99.8%	102%	104%	104%	102%	97.4%

Structure (SMILES)	cell viability ([1]; SRSF2 genotype: SRSF2 P95H/wt)	cell viability ([1]; SRSF2 genotype: SRSF2 wt/wt)	cell viability ([2]; SRSF2 genotype: SRSF2 P95H/wt)	cell viability ([2]; SRSF2 genotype: SRSF2 wt/wt)	cell viability ([3]; SRSF2 genotype: SRSF2 P95H/wt)	cell viability ([3]; SRSF2 genotype: SRSF2 wt/wt)	cell viability ([4]; SRSF2 genotype: P95H/wt)	cell viability ([4]; SRSF2 genotype: wt/wt)
O=C(O)CCCNC(=O)c1cccnc1 [Pikamilone]	109% and 105%	119%	97.1%	105%	99.9%	106%	114%	118%
Oc1ccc(-c2c(-c3ccccc3)nn3c(C(F)(F)F)cc(C(F)(F)F)nc23)cc1	87.4% and 87.6%	83%	85.7%	93.3%	75.9%	86.1%	92%	103%
O=S(=O)(c1ccccc1)c1cnc2c(N3CCNCC3)cccc2c1	93.9%	94.6%	95%	95%	98.7%	100%	101%	93.2%
O=C1CCc2ccc(O)cc2N1 [7-Hydroxy-3,4-dihydrocarbostyril]	110% and 104%	102%	105%	112%	107%	103%	101%	107%
CN1C(N)=N[C@](C)(c2cc(NC(=O)c3ccc(F)cn3)ccc2F)CS1(=O)=O [Verubecestat (MK-8931)]	92.7% and 98.7%	98.3%	88.9%	96.1%	94.4%	100%	99.9%	97.1%
COc1cc2nc(N3CCN(C(=O)c4ccco4)CC3)nc(N)c2cc1OC [Prazosin HCl]	99.9% and 102%	102%	96.8%	103%	101%	97%	102%	95.6%
C=C[C@]1(C)C[C@@H](OC(=O)CS[C@@H]2C[C@H]3CC[C@@H](C2)N3C)[C@]2(C)[C@H](C)CC[C@]3(CCC(=O)[C@H]32)[C@@H](C)[C@@H]1O [Retapamulin]	81.2% and 79.9%	84%	85.6%	84.6%	87.6%	84.5%	75.8%	84%
CNCCN(C)Cc1c[nH]nc1-c1ccc(O[C@H]2C[C@H](OCCC3CCOCC3)C2)cc1	90% and 92.8%	89.7%	89%	92.4%	79.4%	96.4%	67.1%	75.1%
CCCCC(CC)COC(=O)C(C#N)=C(c1ccccc1)c1ccccc1 (stereo unspecified) [Octocrylene]	94.2% and 88.6%	97.5%	95.1%	107%	95.1%	98.5%	98.4%	99.9%
C=C[C@@]1(C)CC(=O)[C@]2(O)[C@@]3(C)[C@@H](O)CCC(C)(C)[C@@H]3[C@H](O)[C@H](OC(C)=O)[C@@]2(C)O1 [Forskolin]	96.8% and 104%	94%	99%	88.6%	92.6%	101%	105%	96.1%
O=C(O)c1cccnc1 [Niacin (Nicotinic acid)]	108% and 98.1%	109%	99.3%	111%	103%	101%	74%	78.7%
CN(C)c1ccc(-c2nc3ncc(Cl)c(N4CCN(CC(=O)Nc5nccs5)CC4)c3[nH]2)cc1	95.8% and 101%	95.2%	96.9%	109%	78.9%	87.5%	92.4%	95.1%
CCOC(=O)/C=C/c1ccc(O)c(O)c1 [Ethyl caffeate]	88.5% and 88.6%	95%	44.4%	80.5%	78.1%	78.1%	76.8%	77.7%
COc1cc(C=O)cc(OC)c1O [Syringaldehyde]	110% and 99.8%	96%	102%	112%	99.2%	105%	94.8%	114%
CCCCCCCCCC(C)=O [Methylnonylketone]	93.2% and 96.8%	96.3%	96.2%	101%	97.7%	99.7%	99.5%	97.2%
CC1(C)S[C@@H]2[C@H](NC(=O)C(C(=O)O)c3ccccc3)C(=O)N2[C@H]1C(=O)O (stereo partly specified) [Carbenicillin disodium]	93.2% and 88.7%	97.2%	90.3%	98.8%	98.6%	95.4%	95%	93%
CCCC(=O)OCOC(=O)C1=C(C)NC(C)=C(C(=O)OC)C1c1cccc(Cl)c1Cl (stereo unspecified) [Clevidipine Butyrate]	102% and 105%	104%	100%	107%	104%	109%	107%	108%
Clc1ccc2nsnc2c1NC1=NCCN1 [Tizanidine HCl]	104% and 101%	104%	94.3%	107%	103%	99.6%	101%	106%
CCCc1cc(C)[nH]c(=O)c1CNC(=O)c1cc(-c2ccc(N3CCN(C)CC3)nc2)nc2c1cnn2C(C)C	15.9% and 4.45%	20.9%	85.6%	47.7%	55.9%	78.5%	0.4%	0.41%
Nc1ccc(S(N)(=O)=O)cc1 [Sulfanilamide]	99.1% and 101%	98.9%	102%	107%	96.2%	102%	102%	110%
CC(=O)Nc1ccc(OC(=O)c2ccccc2OC(C)=O)cc1 [Benorylate]	102%	98.9%	104%	100%	104%	101%	107%	108%

From the supplement of paper PMC10981050
